Measurements: PubChem BioAssay AID1209 (Sanford-Burnham Center for Chemical Genomics, 2008)
Screen size: about 190,000 compounds; about 810 (0.43%) were called active. Only a selection was taken, and actives are over-represented in it overall. A number with no mark means an inactive call. Cut-off read from the data, not from the text of the source: active = inhibition above about 50%; inactive = the rest.

biological target: Mannose-6-phosphate isomerase (Homo sapiens) (UniProt P34949); test: inhibitors of human PMI, primary screen, biochemical, fluorescence intensity, coupled assay (AID 1209); settings: purified PMI enzyme, at 20 µM, hits give high values;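 note: plate controls were DMSO vehicle for no effect and wells lacking substrate for full effect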
Sequence (P34949 whole entry, looked up): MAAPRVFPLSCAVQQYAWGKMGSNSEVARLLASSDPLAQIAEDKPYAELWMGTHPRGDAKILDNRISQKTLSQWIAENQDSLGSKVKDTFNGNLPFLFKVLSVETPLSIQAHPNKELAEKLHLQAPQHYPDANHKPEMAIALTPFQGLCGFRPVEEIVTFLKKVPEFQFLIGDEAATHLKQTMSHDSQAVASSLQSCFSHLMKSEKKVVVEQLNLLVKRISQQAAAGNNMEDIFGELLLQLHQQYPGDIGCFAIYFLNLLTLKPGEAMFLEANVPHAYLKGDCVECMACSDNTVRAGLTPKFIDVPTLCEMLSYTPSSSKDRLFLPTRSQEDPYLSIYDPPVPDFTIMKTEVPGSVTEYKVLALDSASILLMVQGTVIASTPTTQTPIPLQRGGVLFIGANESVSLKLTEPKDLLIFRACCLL

Row | Structure (SMILES) | inhibition
1 | COCCNP(=O)(c1ccccc1)c1nc2ccccc2s1 (stereo not drawn) | 1.6%
2 | CCCCCn1c(N)c(C(=O)NCCN2CCOCC2)c2nc3ccccc3nc21 | 25.4%
3 | CCCCNC(=O)c1c(N)n(CCCOC)c2nc3ccccc3nc12 | 41.1%
4 | COC(=O)N(c1ccccc1)P1(=S)OCCO1 | 24.3%
5 | Cc1nc2c(=O)n(C)c(=O)nc-2n(C)n1 | 73.6% (active)
6 | CCCCCn1c(N)c(C(=O)NCc2cccs2)c2nc3ccccc3nc21 | 51.9% (active)
7 | O=C(Cc1ccccc1)OCCNC(=O)c1cccnc1 | -4%
8 | Cc1ccc(NP(=O)(c2ccccc2)c2nc3ccccc3s2)cc1 (stereo not drawn) | 80.5% (active)
9 | O=C(C1CCCO1)N1CCC2(CC1)OCCO2 (stereo not drawn) | 5.3%
10 | Cc1ccccc1N1C(=O)NC(=O)/C(=C\c2ccc3c(c2)CCCN3Cc2ccccc2)C1=O | -9%
11 | CCOCCCNC(=O)CN1C2CCC1CC(O)(c1ccc(OC)cc1)C2 (stereo not drawn) | 15%
12 | O=C(C1CC(c2ccc(F)cc2)=NO1)N1CCC2(CC1)OCCO2 (stereo not drawn) | -5.3%
13 | O=c1c2ccccc2nc(-c2cccs2)n1-c1ccccc1 | -8.6%
14 | COc1ccc(P2(=O)Nc3ccccc3N2)cc1 | 16.8%
15 | CCOC(=O)C1(CCc2ccccc2)CCN(Cc2cccc3cnccc23)CC1 | 24.8%
16 | CCn1c(=O)n(CC)c2cc([N+](=O)[O-])c(N3CCNCC3)cc21 | 0.8%
17 | O=C(O)CCn1cc(C=C2C(=O)NC(=S)NC2=O)c(-c2cccc(Cl)c2)n1 | 64.1% (active)
18 | Cn1ncnc2c(=O)n(C)c(=O)nc1-2 | 74.8% (active)
19 | O=C(O)CCn1cc(C=C2C(=O)NC(=O)NC2=O)c(-c2ccc(Br)cc2)n1 | 5.8%
20 | O=P(c1ccccc1)(c1nc2ccccc2s1)N1CCOCC1 (stereo not drawn) | -5.8%
21 | CCOC(=O)c1c(N)n(CCCOC(=O)c2ccco2)c2nc3ccccc3nc12 | 6%

Row | Structure (SMILES) | inhibition
22 | CCOC(=O)C1C(=O)N(C)C2(C)CC1c1cc(OC)ccc1O2 (stereo not drawn) | -7%
23 | O=C(O)CCn1cc(C=C2C(=O)NC(=S)NC2=O)c(-c2ccccc2)n1 | 55.5% (active)
24 | CCn1nc(-c2ccccc2)nc2c(=O)n(C)c(=O)nc1-2 | -4.4%
25 | CCOC(=O)N(c1ccccc1)P1(=S)OCC(C)O1 (stereo not drawn) | -1.5%
26 | O=c1[nH]c(=O)n(-c2cccc(Cl)c2)c(O)c1C=NCCCN1CCOCC1 | 4.5%
27 | CC(=O)Nc1ccccc1OC(=O)N(C)C | 7.3%
28 | CN(C)C(=O)Oc1c(Cl)cc(Cl)c2cccnc12 | 8.2%
29 | CCCCn1c(NC(=O)c2ccco2)c(C(=O)OCC)c2nc3ccccc3nc21 | 55.8% (active)
30 | COc1ccc(C(CC(=O)N2CCC3(CC2)OCCO3)NS(=O)(=O)c2ccc(OC)cc2)cc1 (stereo not drawn) | 4.9%
31 | O=C1NC(=O)C(CCc2ccncc2)(CCc2ccncc2)C(=O)N1CCc1ccc(F)cc1 | -4.4%
32 | CCn1nc(/C=C/c2ccccc2)nc2c(=O)n(C)c(=O)nc1-2 | 39.7%
33 | O=C(O)CCn1cc(C=C2C(=O)NC(=O)NC2=O)c(-c2cc3ccccc3oc2=O)n1 | -3.7%
34 | Cc1cc(C=C2C(=O)N(C)C(=S)N(C)C2=O)c(C)n1C1CCCC1 | 6%
35 | CCCCn1c(N)c(C(=O)NCc2cccs2)c2nc3ccccc3nc21 | 59.9% (active)
36 | CN(C)c1ccc([P+](=O)c2ccc(N(C)C)cc2)cc1 | 10.8%
37 | CC(C)CCn1c(N)c(C(=O)NCc2cccs2)c2nc3ccccc3nc21 | 24.5%
38 | Cc1cc(C=C2C(=O)N(C)C(=S)N(C)C2=O)c(C)n1C1CCCCC1 | -12.8%
39 | CCc1ccc(CN2CCN(Cc3ccc(SC)cc3)CC2)cc1 | -14.5%
40 | CN(C)CCCN=Cc1c(O)n(CCc2ccccc2)c(=O)[nH]c1=O | -1.1%
41 | N#CCCn1cc(C=C2C(=O)NC(=O)NC2=O)c(-c2ccccc2)n1 | -7.4%
42 | CCCCCCn1c(N)c(C(=O)NCCN2CCOCC2)c2nc3ccccc3nc21 | 28.6%

Row | Structure (SMILES) | inhibition
43 | CCc1c(C)nc(N)nc1N1N=C1SCC(N)=O | -3%
44 | COc1ccc(N/N=C/c2c(O)n(-c3cccc(C)c3)c(=O)[nH]c2=O)cc1 | -72.8%
45 | COCCCn1c(N)c(C(=O)NCCC(C)C)c2nc3ccccc3nc21 | 37.9%
46 | CC1CC(OP(O)(=S)c2ccc(N(C)C)cc2NC(=O)c2cccs2)CC(C)(C)C1 (stereo not drawn) | 59.7% (active)
47 | CC1C(c2cccs2)=[N+]([O-])C(C)(C(=O)c2cccs2)N1O (stereo not drawn) | -1.9%
48 | Cc1ccccc1C(=O)NC(Oc1ccccc1)C(Cl)(Cl)Cl (stereo not drawn) | 6.5%
49 | COc1ccc2[nH]c(C)c(CCN3CCC(=O)C(C)C3C)c2c1 (stereo not drawn) | 13.4%
50 | Cc1c(C=O)c2ccccc2n1Cc1cccc(F)c1 | -20.1%
51 | O=C(O)CCn1cc(C=C2C(=O)NC(=S)NC2=O)c(-c2cc3ccccc3oc2=O)n1 | -33.9%
52 | CC1=CC(=O)NP(=O)(Oc2ccc3ccccc3c2)N1 (stereo not drawn) | 78.5% (active)
53 | COC(=O)N(c1ccc(OC)cc1)P1(=S)OCCC(C)O1 (stereo not drawn) | 62.3% (active)
54 | CCn1nc(-c2cccs2)nc2c(=O)n(C)c(=O)nc1-2 | 6.3%
55 | C=C1N2CCC(CC2)C1(O)c1ccc(C)c(C)c1 (stereo not drawn) | -10.2%
56 | CCCCn1c(N)c(C(=O)NCCN2CCOCC2)c2nc3ccccc3nc21 | 17.1%
57 | CCC(C)NC(=O)c1c(N)n(CCCOC)c2nc3ccccc3nc12 (stereo not drawn) | 56% (active)
58 | CC(=O)N(C1=NCCCS1)c1ccccc1Cl | -4.6%
59 | CCN1C(=O)C(=Cc2cc(C)n(C3CC3)c2C)C(=O)N(CC)C1=S | 63.8% (active)
60 | O=c1c(/C=N/N2CCOCC2)c(O)n(-c2ccccc2)c(=S)n1-c1ccccc1 | 4.6%
61 | CCCCn1c(NC(=O)c2ccc(Br)o2)c(C(=O)OCC)c2nc3ccccc3nc21 | 22.2%
62 | COC(=O)c1ccccc1N=Cc1c(O)[nH]c(=S)[nH]c1=O | -42.9%
63 | Cn1ccnc1P(=S)(c1nccn1C)c1nccn1C | -5%
